Source: PubChem BioAssay
ssDAF-12 act: S. stercoralis DAF-12 nuclear receptor activators, primary screen, cell-based, luminescence, HEK293, GRIP1 co-expression, lit1-tk-luc; Nuclear hormone receptor DAF-12 (Strongyloides stercoralis); HEK293 ssDAF-12/GRIP1 lit1-tk-luc reporter; % of 3 µM dafachronic acid response; activation, % at 6.8 µM; hit rate 1% among 370,000;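 active = activation above the mean over all tested compounds plus 3 SD, cut at about 0.9% in these data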;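 note: 0% = DMSO-only wells and 100% = 3 µM delta7-dafachronic acid wells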
DAX1 inh-1: DAX1 (NR0B1) inhibitors, primary screen, cell-based, HEK293, Gal4-DAX1, luciferase luminescence. inhibition, % at 6.75 µM. HEK293 Gal4-DAX1 luciferase reporter. Nuclear receptor subfamily 0 group B member 1 (Homo sapiens), P51843. hit rate 0.99% among 340,000;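 active = inhibition above the mean over all tested compounds plus 3 SD, cut at about 4.2% in these data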;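 note: 0% = DAX1-transfected cells with DMSO and 100% = empty-vector control cells with DMSO; inhibition shows as a rise in luminescence from relieved DAX1 repression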
Target sequence (P51843 207-470 limits assumed): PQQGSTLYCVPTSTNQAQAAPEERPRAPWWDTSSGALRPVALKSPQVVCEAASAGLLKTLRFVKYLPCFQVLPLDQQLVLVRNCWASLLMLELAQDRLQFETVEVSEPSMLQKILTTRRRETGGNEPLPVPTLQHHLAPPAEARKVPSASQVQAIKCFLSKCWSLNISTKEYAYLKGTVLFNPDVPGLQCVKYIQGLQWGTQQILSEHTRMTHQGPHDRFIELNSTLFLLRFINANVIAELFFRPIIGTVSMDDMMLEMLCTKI
hgDAF-12 ag: H. glycines DAF-12 receptor agonists, primary screen, cell-based, luminescence, HEK293, GAL4 fusion, UAS-luciferase; AID 687014, 2013; HEK293 GAL4-hgDAF12 UAS-luciferase reporter, agonist luminescence; normalized to butyrate control; activation, % at 6.8 µM; hit rate 1.8% among 370,000; Nuclear hormone receptor DAF-12 (Heterodera glycines), GAL4 fusion;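 active = activation above a cutoff set at the mean of all screened compounds plus 3 SD, cut at about 10% in these data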;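 note: 0% = DMSO wells and 100% = sodium butyrate wells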
hcDAF-12 act: H. contortus DAF-12 nuclear receptor activators, primary screen, cell-based, luminescence, HEK293, lit1-tk-luc reporter; HEK293 hcDAF-12 lit1-tk-luc reporter; 0% DMSO, 100% Δ7-dafachronic acid; activation, % at 6.8 µM; hit rate 1.4% among 370,000;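 active = activation above the mean of all tested compounds plus 3 SD, cut at about 5.5% in these data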;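 note: 100% = response to 3 µM Δ7-dafachronic acid high control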
DAX1 inh-2: DAX1 (NR0B1) inhibitors on StAR promoter, primary screen, cell-based, luminescence, SF-1 (NR5A1), full-length DAX-1 | HEK293T StAR-luciferase reporter, SF-1/DAX-1 repression relief | inhibition, % at 6.8 µM | hit rate 1.1% among 370,000;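 active = inhibition above the mean over all tested compounds plus 3 SD, cut at about 3.6% in these data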;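 note: 0% = DAX-1 cells with DMSO and 100% = cells lacking DAX-1 with DMSO; higher inhibition means more luminescence from relief of DAX-1 repression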
LXRb hcDAF ctr: LXR agonists, Gal4 luciferase reporter, confirmation, counter-screen for hcDAF-12 agonist project, cell-based, luminescence, HEK293, H. contortus campaign; shares compounds with hcDAF-12 act; HEK293 Gal4-LXR tk-luc reporter, 24 h; normalized: DMSO 0%, positive control 100%; activation, % at 6.8 µM; 3,400 tested, under 10 active;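 active = mean percent activation of the reporter above a cutoff set as the average over tested compounds plus their standard deviation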
hcDAF12 ag: H. contortus DAF-12 receptor agonists, confirmation, cell-based, luminescence, HEK293, lit1-tk-luc, triplicate; shares compounds with hcDAF-12 act; HEK293 hcDAF-12 lit1-tk-luc reporter; % of Δ7-dafachronic acid response; activation, % at 6.8 µM; hit rate 61% among 3,400; AID 743032, 2013;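 active = mean activation across triplicate tests above the threshold derived from the earlier primary screen, cut at about 5.5% in these data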;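 note: 0% = DMSO only wells and 100% = 3 µM Δ7-dafachronic acid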
Numbers without * were called inactive; . = not tested or not shown. In the library only some 4.1% were active in any assay of this set; here they are far more common.

SMILES	ssDAF-12 act	DAX1 inh-1	hgDAF-12 ag	hcDAF-12 act	DAX1 inh-2	LXRb hcDAF ctr	hcDAF12 ag
CN1/C(=C\C(=O)c2cccc([N+](=O)[O-])c2)Sc2ccccc21	0	0	13*	7.7*	1	1	5.9*
COCCCNC(=O)c1ccc(NS(C)(=O)=O)cc1	-1	2	-2	2	1	.	.
O=C(c1cc(-c2ccc(Br)cc2)on1)N1CCOCC1	0	0	13*	7.2*	3	1	5
Cc1ccccc1-c1ccc(C(=O)Nc2cccc(F)c2)o1	0	2	8	7.3*	0	0	5.7*
Cc1c(C(=O)Nc2nc3ccccc3[nH]2)oc2c(Cl)cccc12	1.0*	0	3	8.7*	1	1	9.2*
c1ccc(-c2nc3c4ccccc4ccn3c2CN2CCOCC2)cc1	1	4	10	8.3*	1	0	6.7*
O=C(CN1CCCCCC1)Nc1ccccc1	-1	-1	0	-2	0	.	.
S=C(Nc1ccccc1)c1nc2ccccc2s1	1.1*	2	12*	9.2*	1	1	8.9*
CC(C)CC(=O)N1CCc2cc(S(=O)(=O)N(C)Cc3ccco3)ccc21	-1	.	-2	-3	1	.	.
NC(=O)c1ccccc1NC(=S)NC(=O)c1ccc(Br)o1	0	3	7	9.2*	1	0	5
COc1cc(C(=O)NN=C2c3ccccc3-c3ccccc32)cc(OC)c1OC	0	.	-4	-1	1	.	.
O=C(Cn1nc(C(=O)O)c2ccccc2c1=O)c1c[nH]c2ccccc12	1	-1	3	7.3*	0	0	4
COc1ccccc1C(=O)O/N=C(\N)c1ccccn1	2.7*	-2	8	11*	2	1	5.9*
O=S(=O)(NCc1cn(Cc2ccccc2)nn1)c1ccccc1Br	-1	.	-2	-1	0	.	.
CCOC(=O)[C@@]12CCCC=C1N(CCc1ccc(Cl)cc1)C(=O)[C@H]2CC(=O)N1CCSCC1	-1	.	-3	-5	-2	.	.
Brc1ccc(-c2nc(N/N=C/c3cccnc3)c3ccccc3n2)cc1	1.6*	1	13*	11*	1	2	14*
CCOc1ccc(C=Nc2cccc3ncccc23)cc1	0	2	0	9.2*	-1	0	4
O=C(O)c1cc(-c2ccc(-c3ccc(F)cc3)o2)nc2ccccc12	1	0	11*	13*	2	1	6.8*
CN1/C(=C/C(=O)C2CCC2)Sc2ccccc21	0	0	12*	8.1*	3	0	4
CCCC[C@H](C(=O)N(CC)c1ccccc1)[C@@H](O)c1ccc(C(C)=O)cc1	-1	.	-2	1	-2	.	.
COC(=O)c1sc(NC(=O)c2oc3ccccc3c2C)nc1C	1	0	8	8.2*	1	1	5
Cc1nn(-c2ccccc2)c2sc(C(=O)NC3CCCCCC3)cc12	-1	.	2	-3	0	.	.
O=C(CCCOc1ccccc1)N1CCN(c2ccccn2)CC1	0	1	8	10*	2	1	6.4*
